Experiment [1] can be described thus: qHTS for Inhibitors of the Functional Ribonucleoprotein Complex (vRNP) of Lassa (LASV) Arenavirus: Viability assay - alamar blue signal for LASV Primary Screen (AID 1347083; calls by dose curve; tested in HEK293 reporter line; further: nearly all actives have a fitted effect of over 80% in size).
The nature of experiment [2]: qHTS for Inhibitors of the Functional Ribonucleoprotein Complex (vRNP) of Lymphocytic Choriomeningitis Arenaviruses (LCMV): Viability assay - alamar blue signal for LCMV Primary Screen (AID 1347085; calls by dose curve; tested in HEK293 reporter line; further: nearly all actives have a fitted effect of over 80% in size). (In general: Quantitative high-throughput screening tests each substance at several concentrations.)
For experiment [3], the target named is Nucleoprotein (Lymphocytic choriomeningitis virus (strain Armstrong)) (UniProt P09992). The experiment is described as follows: qHTS for Inhibitors of the Functional Ribonucleoprotein Complex (vRNP) of Lymphocytic Choriomeningitis Arenaviruses (LCMV): LCMV Primary Screen - GLuc reporter signal (AID 1347086). Further: nearly all actives have a fitted effect of over 70% in size.
Nucleoprotein (Lymphocytic choriomeningitis virus (strain Armstrong)), sequence (P09992 whole entry, looked up): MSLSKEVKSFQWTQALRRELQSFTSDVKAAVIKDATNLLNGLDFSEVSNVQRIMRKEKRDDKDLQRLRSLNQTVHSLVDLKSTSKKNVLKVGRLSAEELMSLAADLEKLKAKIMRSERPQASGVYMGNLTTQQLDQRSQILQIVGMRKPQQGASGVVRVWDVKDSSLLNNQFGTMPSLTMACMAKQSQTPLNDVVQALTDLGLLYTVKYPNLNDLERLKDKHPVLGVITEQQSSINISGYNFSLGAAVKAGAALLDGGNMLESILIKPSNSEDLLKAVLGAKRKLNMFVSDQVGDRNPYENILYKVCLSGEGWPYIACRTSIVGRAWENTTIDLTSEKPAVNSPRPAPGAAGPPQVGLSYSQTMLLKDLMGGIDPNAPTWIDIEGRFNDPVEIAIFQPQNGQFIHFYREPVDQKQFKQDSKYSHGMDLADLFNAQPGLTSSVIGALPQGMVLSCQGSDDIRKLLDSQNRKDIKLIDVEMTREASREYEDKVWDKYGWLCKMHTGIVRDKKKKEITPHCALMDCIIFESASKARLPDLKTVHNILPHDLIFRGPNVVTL

Records with an inconclusive call do not appear. Values without a mark were called inactive. Active and inactive are the calls of the source. Unless noted, the call rests on the fitted dose curve.

In PubChem BioAssay (NCATS) one finds Potency data, which are given here for 38 compounds.
Potency means the concentration at half of the fitted maximal effect.

With `CC(CN(C)C)CN1c2ccccc2CCc2ccccc21` (centres undefined), the Potency result in experiment [1], in experiment [2] and in experiment [3] was “inactive” throughout.

As to `CC(C)NCC(O)c1ccc(O)c(O)c1` (centres undefined), the Potency entry in experiment [1], in experiment [2] and in experiment [3] was “inactive” throughout.

On to `CC(=O)SC[C@@H](C)C(=O)N1CCC[C@H]1C(=O)N[C@@H](Cc1ccccc1)C(=O)O`, for which the Potency result in experiment [1], in experiment [2] and in experiment [3] was “inactive” in each case.

Take `O[C@@H]1CO[C@H]2[C@@H]1OC[C@@H]2O`: the Potency entry in experiment [1], in experiment [2] and in experiment [3] was “inactive” throughout.

As for `Nc1nc(=S)c2[nH]cnc2[nH]1`, in experiment [1], the Potency was 17.2 µM (active).

In the case of `CS(=O)(=O)OCCCCOS(C)(=O)=O`, the Potency result in experiment [1], in experiment [2] and in experiment [3] was “inactive” throughout.

As for `CCCN[C@H]1CCc2nc(N)sc2C1`, the Potency entry in experiment [1], in experiment [2] and in experiment [3] was “inactive” each time.

With `O=C(O)c1cn(C2CC2)c2cc(N3CCNCC3)c(F)cc2c1=O`, the Potency entry in experiment [1], in experiment [2] and in experiment [3] was “inactive” in each case.

Turning to `Cc1ccc(O)c([C@H](CCN(C(C)C)C(C)C)c2ccccc2)c1`, the Potency entry in experiment [1], in experiment [2] and in experiment [3] was “inactive” in each case.

Turning to `CCCN(CCC)S(=O)(=O)c1ccc(C(=O)O)cc1`, the Potency result in experiment [1], in experiment [2] and in experiment [3] was “inactive” throughout.

For `COc1cc2ncnc(Nc3ccc(F)c(Cl)c3)c2cc1OCCCN1CCOCC1`, the Potency is 2.22 µM (active) in experiment [1] and 1.11 µM (active) in experiment [2].

For the compound `CCC1=C[C@@H]2CN(C1)Cc1c([nH]c3ccccc13)[C@@](C(=O)OC)(c1cc3c(cc1OC)N(C)[C@H]1[C@@](O)(C(=O)OC)[C@H](OC(C)=O)[C@]4(CC)C=CCN5CC[C@]31[C@@H]54)C2`, the Potency entry in experiment [1], in experiment [2] and in experiment [3] was “inactive” in each case.

In the case of `CC(C)C(=O)Nc1ccc([N+](=O)[O-])c(C(F)(F)F)c1`, the Potency entry in experiment [1] and in experiment [2] was “inactive” throughout.

In the case of `NC(=O)N/N=C/c1ccc([N+](=O)[O-])o1`, the Potency result in experiment [1] and in experiment [2] was “inactive” each time.

With `CCN(CCO)CCCC(C)Nc1ccnc2cc(Cl)ccc12` (centres undefined), the Potency result in experiment [1], in experiment [2] and in experiment [3] was “inactive” throughout.

As for `CCCCOCCOCCOCc1cc2c(cc1CCC)OCO2`, the Potency result in experiment [1], in experiment [2] and in experiment [3] was “inactive” in each case.

`CC/C(=C(\c1ccccc1)c1ccc(OCCN(C)C)cc1)c1ccccc1`: the Potency result in experiment [1], in experiment [2] and in experiment [3] was “inactive” throughout.

In the case of `N=C(N)c1ccc(OCCCCCOc2ccc(C(=N)N)cc2)cc1`, in experiment [1], the Potency is 38.5 µM (active).

As for `CCCCc1oc2ccc(NS(C)(=O)=O)cc2c1C(=O)c1ccc(OCCCN(CCCC)CCCC)cc1`, the Potency result in experiment [1] and in experiment [2] was “inactive” in each case.

Consider `Cc1cn[nH]c1`, for which the Potency entry in experiment [1], in experiment [2] and in experiment [3] was “inactive” each time.

For `O=C1CCC(N2C(=O)c3ccccc3C2=O)C(=O)N1` (centres undefined), the Potency entry in experiment [1], in experiment [2] and in experiment [3] was “inactive” throughout.

On to `CN(C)C(=O)C(CCN1CCC(O)(c2ccc(Cl)cc2)CC1)(c1ccccc1)c1ccccc1`, for which the Potency entry in experiment [1] was “inactive”.

For `CC(C)(O)c1ccccc1CC[C@@H](SCC1(CC(=O)O)CC1)c1cccc(/C=C/c2ccc3ccc(Cl)cc3n2)c1`, the Potency entry in experiment [1], in experiment [2] and in experiment [3] was “inactive” in each case.

As for `NC(=Nc1ccccc1)Nc1ccccc1`, the Potency result in experiment [1], in experiment [2] and in experiment [3] was “inactive” each time.

For `NS(=O)(=O)c1cc2c(cc1Cl)NC=NS2(=O)=O`, the Potency result in experiment [1], in experiment [2] and in experiment [3] was “inactive” throughout.

`CO/N=C1\CN(c2nc3c(cc2F)c(=O)c(C(=O)O)cn3C2CC2)CC1CN` (centres undefined): the Potency entry in experiment [1], in experiment [2] and in experiment [3] was “inactive” in each case.

As for `CN(C/C=C/C#CC(C)(C)C)Cc1cccc2ccccc12`, the Potency result in experiment [1], in experiment [2] and in experiment [3] was “inactive” in each case.

Consider `CC1(C)S[C@@H]2[C@H](NC(=O)C(C(=O)O)c3ccccc3)C(=O)N2[C@H]1C(=O)O` (some centres undefined), for which the Potency entry in experiment [1], in experiment [2] and in experiment [3] was “inactive” each time.

Take `O=C1NC(=O)C(c2ccccc2)(c2ccccc2)N1`: the Potency entry in experiment [1], in experiment [2] and in experiment [3] was “inactive” in each case.

For `NS(=O)(=O)Cc1noc2ccccc12`, the Potency entry in experiment [1], in experiment [2] and in experiment [3] was “inactive” each time.

Regarding `Cc1ncc([N+](=O)[O-])n1CCO`, the Potency result in experiment [1], in experiment [2] and in experiment [3] was “inactive” in each case.

Turning to `COC(=O)Nc1nc2ccc(C(=O)c3ccccc3)cc2[nH]1`, the results for the Potency in experiment [1], in experiment [2] and in experiment [3] were 3.43 µM (active), 6.85 µM (active) and 5.44 µM (active), respectively.

As to `C[C@H]1c2cccc(O)c2C(O)=C2C(=O)[C@]3(O)C(O)=C(C(N)=O)C(=O)[C@@H](N(C)C)[C@@H]3[C@@H](O)[C@@H]21`, the Potency entry in experiment [1], in experiment [2] and in experiment [3] was “inactive” throughout.

Consider `N[C@@H](Cc1cc(I)c(Oc2cc(I)c(O)c(I)c2)c(I)c1)C(=O)O`, for which the Potency entry in experiment [1], in experiment [2] and in experiment [3] was “inactive” each time.

For the compound `CC(=O)Oc1ccccc1C(=O)Nc1ncc([N+](=O)[O-])s1`, the Potency result in experiment [1], in experiment [2] and in experiment [3] was “inactive” in each case.

For `CC(C)C1CCC(C(=O)N[C@H](Cc2ccccc2)C(=O)O)CC1` (some centres undefined), the Potency result in experiment [1], in experiment [2] and in experiment [3] was “inactive” in each case.

With `CC(COc1ccccc1)N(CCCl)Cc1ccccc1` (centres undefined), the Potency entry in experiment [1], in experiment [2] and in experiment [3] was “inactive” throughout.

Turning to `CN1CCN(CCCN2c3ccccc3Sc3ccc(C(F)(F)F)cc32)CC1`, the Potency entry in experiment [1], in experiment [2] and in experiment [3] was “inactive” throughout.
